In all, about 1,300 compounds went through this assay and about 1,100 (85%) were called active. So high a share suggests a set chosen from earlier hits. These entries were drawn from the full list. Values without a mark were called inactive. Rule as the data show it: active = inhibition above about 48%; inactive = the rest.
assay: NALP3 inhibitors retested in yeast, confirmation, luminescence, single concentration (AID 435006); conditions: yeast expressing human NALP3, luminescence; at 10 µM; stronger effect = higher value

| Compound | inhibition |
| --- | --- |
| CC1(C)CCSC(/C=C/c2ccccc2)=N1 | 87.4% (active) |
| O=C(Oc1c(-c2ccco2)oc2ccccc2c1=O)c1cccnc1 | 78.3% (active) |
| O=C(NCc1ccc2c(c1)OCO2)c1c(O)nc2sccn2c1=O | 75.2% (active) |
| CCCc1nc2c(c(=O)c3ccccc3n2C)c(=O)n1C1CCCCCC1 | 30.2% |
| CN=C1C=C/C(=N/N=c2\ccn(O)cc2C)C=C1C | 57.2% (active) |
| O=C(Nc1ccc2oc(-c3ccccc3F)nc2c1)c1ccco1 | 82.2% (active) |
| Oc1c(Cl)cc(Cl)c(Cl)c1Cc1c(O)c(Cl)cc(Cl)c1Cl | 99% (active) |
| Cc1csc(NC(=S)Nc2cccc(Cl)c2)n1 | -12% |
| Cn1c(=NC(=O)c2ccco2)sc2cccc(F)c21 | 60.5% (active) |
| O=C(CCCN1C(=O)/C(=C\c2ccco2)SC1=S)Nc1cccc2ccccc12 | 52.9% (active) |
| CC(=NCc1ccc2c(c1)OCO2)C1=C(O)c2ccccc2C1=O | 67.5% (active) |
| Cc1cc(C)c(/C=C2\C(=O)Nc3ccccc32)[nH]1 | 51.8% (active) |
| O=C1CSC(=S)N1c1ccc(O)cc1 | 83.8% (active) |
| O=C(CC(O)(C(F)(F)F)C(F)(F)F)Nc1ccc(Cl)c(Cl)c1 | 97.9% (active) |
| COc1cc(N2C(=O)CSC2=S)cc(OC)c1OC | 58.7% (active) |
| COc1cccc(/C=N/Nc2cc(C)nc(-c3ccccc3O)n2)c1O | 25.5% |
| COc1ccc(OCc2nnc3n2N=C(c2ccccc2)C(CC(=O)O)S3)cc1 (centres undefined) | 16.8% |
| O=C1C=C(c2ccc(Cl)cc2)C(=O)N1Nc1ccccc1 | 55% (active) |
| O=[N+]([O-])c1cccc(/C=N/Nc2ncc(Br)cn2)c1 | 72.2% (active) |
| CN(C)c1ccnc2sc(C(=O)c3ccccc3)c(N)c12 | 68% (active) |
| COCCCNC(=O)/C=C/c1ccc(OCc2c(F)cccc2Cl)cc1 | 27.1% |
| Cc1ccc(O)c(NC(=O)c2cc(-c3ccco3)on2)c1 | 76% (active) |

| Compound | inhibition |
| --- | --- |
| Cc1c(C(=O)N2CCCc3ccccc32)oc2ccccc12 | 47.6% |
| CC(C)C(=O)N1CCN(CCN=CC2=C(O)CC(c3ccco3)CC2=O)CC1 (centres undefined) | 74.3% (active) |
| Cc1ccc(CSc2nsc(C)c2C#N)cc1 | 56.3% (active) |
| CC1CC2=C(CC1/C=N/NC(N)=S)C(C)(C)CCC2 (centres undefined) | -1.3% |
| CC(C)(c1ccccc1)c1ccc(OCCN)cc1 | 71.8% (active) |
| O=C(Nc1ccc(Oc2ccccc2)cc1)c1ccco1 | 44.5% |
| COc1ccccc1OCc1nc2ccccc2s1 | 47.1% (active) |
| Cc1ccc(-c2nn(C(C)(C)C)c3ncnc(N)c23)cc1 | 86.7% (active) |
| Cc1ccc2cccc(S(=O)(=O)N3CCN(c4ccccc4F)CC3)c2n1 | 65.9% (active) |
| Nc1c(-c2cccc(Cl)c2)cnn1-c1cccc([N+](=O)[O-])c1 | 61.2% (active) |
| CCc1cc(C(=O)Nc2nnc(C3CC3)s2)sc1C | 60.8% (active) |
| CC(C)n1c(COc2ccccc2)nc2ccccc21 | 70% (active) |
| CC(C)C(=O)Nc1ccc2c(c1)oc1ccccc12 | 2.95% |
| CC(C)Sc1ncnc2c1cnn2-c1ccccc1 | 48.7% (active) |
| O=C(CSc1ccc(-c2ccc(-n3cccn3)cc2)nn1)Nc1ccc([N+](=O)[O-])cc1 | 41% |
| O=[N+]([O-])c1c(NCCO)cc(Sc2nc3ccccc3s2)c2nonc12 | 62.6% (active) |
| O=[N+]([O-])/C=C/c1ccc2c(ccn2Cc2ccccc2)c1 | 78.7% (active) |
| Cc1cccc(NC(=S)NC(=O)c2ccc(Br)o2)c1 | 63.5% (active) |
| Fc1ccccc1-c1cc2cc3c(cc2cn1)OCO3 | 51.1% (active) |
| N#Cc1nc(COc2ccc(Cl)cc2)oc1N1CCCC1 | 30.3% |
| CCc1noc(C)c1C(=O)Nc1nc2ccc(OC)cc2s1 | 78.5% (active) |
| CCN(CC)c1ccc(/C=N/Nc2nc(C)cc(C)n2)c(O)c1 | 40.4% |

| Compound | inhibition |
| --- | --- |
| CCCN(CC1CC1)C(=S)NC(=O)c1ccccc1Br | 47.1% (active) |
| Cc1ccnc(Nc2nc3ccccc3s2)n1 | 73% (active) |
| Cc1ccc(OCc2nc3ccccc3n2C)cc1 | 78.3% (active) |
| CCCCCCC12CCC(C(=O)O)(CC1)CC2 | 66.8% (active) |
| C[C@@H]1C[C@@H]2O[C@H]2/C=C\C=C\C(=O)Cc2c(Cl)c(O)cc(O)c2C(=O)O1 | 72.4% (active) |
| O=C(Nc1ccccc1Cl)/C(Cl)=C(\Cl)S(=O)c1ccccc1 (centres undefined) | 64.3% (active) |
| Cn1c(=O)c(C(=O)Nc2ncccn2)c(O)c2ccccc21 | 60.5% (active) |
| O=C(COc1ccccc1F)Nc1nc(-c2ccccn2)cs1 | 55.5% (active) |
| CCCNc1ncnc2sc(C)c(C)c12 | 60.5% (active) |
| COc1ccccc1C(=O)Nc1ccc(NC(=O)c2ccco2)c(C)c1 | 60.8% (active) |
| CCOC(=O)c1c(C)[nH]c(C(=O)COc2ccc3c(c2)OCO3)c1C | 47% |
| CC(=O)[C@@]12O[C@@H]1C[C@H]1[C@@H]3CC[C@H]4C[C@@H](O)CC[C@]4(C)[C@H]3CC[C@@]12C | 71.5% (active) |
| Oc1ccc(Br)cc1/C=N/Nc1ccccn1 | 66.3% (active) |
| CCSc1nc2sc3c(c2c(=O)n1-c1ccc(C)cc1)CCN(C)C3 | 69.4% (active) |
| Cc1ccc(OCc2nc(C#N)c(N3CCCC3)o2)cc1 | 48.9% (active) |
| N#Cc1nc(Cc2ccccc2)oc1NCCc1ccccc1 | 48.6% (active) |
| Cc1cc(C)nc(NC(=O)Nc2ccccc2C(F)(F)F)n1 | 68.8% (active) |
| Cc1cc(C(=O)COc2ccc(Br)cc2F)c(C)n1C1CC1 | 54.5% (active) |
| O=C(Nc1ccccc1)c1cc2ccccc2[nH]1 | 73.6% (active) |
| O=C(CSc1ncnc2c1oc1ccccc12)NC1CCCC1 | 67.6% (active) |

From PubChem BioAssay AID435006 (Sanford-Burnham Center for Chemical Genomics, 2010)
